Measured values taken from PubChem BioAssay (EPA / NIEHS).
Results filed as inconclusive are left out. Calls of active or inactive are those of the source. The calls were made as follows: active = hit-call score of the fitted dose curve at least 0.9, where 1 is the maximum; inconclusive = response in the unintended direction; inactive = score below 0.9.

target: human Insulin Receptor (InsR), INSR (gene 3643) (UniProt P06213); assay: NVS_ENZ_hInsR: NovaScreen (NVS) Enzymatic Assay for human Insulin Receptor (InsR) (AID 2283168)
Sequence (P06213 whole entry, looked up): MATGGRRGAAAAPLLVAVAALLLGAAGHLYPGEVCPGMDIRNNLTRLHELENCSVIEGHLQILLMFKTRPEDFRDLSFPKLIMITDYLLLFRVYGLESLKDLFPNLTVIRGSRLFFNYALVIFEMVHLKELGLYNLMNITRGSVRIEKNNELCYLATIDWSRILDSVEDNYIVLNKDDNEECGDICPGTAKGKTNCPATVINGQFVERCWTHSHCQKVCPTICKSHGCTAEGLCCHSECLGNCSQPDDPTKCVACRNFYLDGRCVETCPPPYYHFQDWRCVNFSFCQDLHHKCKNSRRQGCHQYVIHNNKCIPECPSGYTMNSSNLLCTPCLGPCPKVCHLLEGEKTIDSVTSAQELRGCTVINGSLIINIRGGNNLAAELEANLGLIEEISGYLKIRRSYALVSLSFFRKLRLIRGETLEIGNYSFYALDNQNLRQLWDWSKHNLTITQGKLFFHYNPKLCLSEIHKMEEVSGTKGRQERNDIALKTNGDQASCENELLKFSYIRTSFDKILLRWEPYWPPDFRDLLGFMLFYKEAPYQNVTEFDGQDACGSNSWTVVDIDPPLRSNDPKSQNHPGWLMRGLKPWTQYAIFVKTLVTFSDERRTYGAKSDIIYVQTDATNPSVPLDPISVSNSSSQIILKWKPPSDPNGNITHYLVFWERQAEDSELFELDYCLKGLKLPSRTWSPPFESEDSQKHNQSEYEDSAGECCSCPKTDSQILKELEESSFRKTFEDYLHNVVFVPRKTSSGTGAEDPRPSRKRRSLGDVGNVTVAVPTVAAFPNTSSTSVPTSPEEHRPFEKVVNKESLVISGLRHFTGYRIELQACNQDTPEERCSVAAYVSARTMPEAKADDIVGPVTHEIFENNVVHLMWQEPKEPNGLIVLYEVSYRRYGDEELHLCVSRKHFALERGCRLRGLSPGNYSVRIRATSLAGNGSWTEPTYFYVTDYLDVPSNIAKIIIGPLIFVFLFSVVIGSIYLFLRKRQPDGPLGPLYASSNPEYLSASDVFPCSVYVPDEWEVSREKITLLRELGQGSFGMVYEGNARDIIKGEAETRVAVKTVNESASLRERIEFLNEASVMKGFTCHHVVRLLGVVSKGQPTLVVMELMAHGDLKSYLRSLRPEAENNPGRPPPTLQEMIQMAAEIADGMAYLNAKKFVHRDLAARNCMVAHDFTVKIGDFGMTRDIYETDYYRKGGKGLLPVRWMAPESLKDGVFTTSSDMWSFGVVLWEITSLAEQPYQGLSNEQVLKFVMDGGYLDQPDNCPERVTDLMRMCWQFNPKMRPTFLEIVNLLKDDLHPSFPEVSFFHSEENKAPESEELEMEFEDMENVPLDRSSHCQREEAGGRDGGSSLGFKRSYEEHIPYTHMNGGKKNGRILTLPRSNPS
Procedure, shortened: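 Fluorescent substrate phosphorylation by recombinant kinase, product resolved by electrophoretic mobility shift, read 1 h after dosing. Screened in duplicate at 25 uM; hits (e.g., 30% inhibition) run in concentration-response to 50 uM; DMSO as baseline.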

| SMILES | outcome |
| --- | --- |
| O=C(O)CCCCC(=O)O | inactive |
| COc1cc(C=O)ccc1O | inactive |
| CC(=O)OCCOCCOCCOC(C)=O | inactive |
| CCc1c(C(=O)NN2CCCCC2)nn(-c2ccc(Cl)cc2Cl)c1-c1ccc(Br)cc1 | inactive |

target: human Janus Kinase 2 (Jak2), JAK2 (gene 3717) (UniProt O60674); assay: NVS_ENZ_hJak2: NovaScreen (NVS) Enzymatic Assay for human Janus Kinase 2 (Jak2) (AID 2283169)
Sequence (O60674 whole entry, looked up): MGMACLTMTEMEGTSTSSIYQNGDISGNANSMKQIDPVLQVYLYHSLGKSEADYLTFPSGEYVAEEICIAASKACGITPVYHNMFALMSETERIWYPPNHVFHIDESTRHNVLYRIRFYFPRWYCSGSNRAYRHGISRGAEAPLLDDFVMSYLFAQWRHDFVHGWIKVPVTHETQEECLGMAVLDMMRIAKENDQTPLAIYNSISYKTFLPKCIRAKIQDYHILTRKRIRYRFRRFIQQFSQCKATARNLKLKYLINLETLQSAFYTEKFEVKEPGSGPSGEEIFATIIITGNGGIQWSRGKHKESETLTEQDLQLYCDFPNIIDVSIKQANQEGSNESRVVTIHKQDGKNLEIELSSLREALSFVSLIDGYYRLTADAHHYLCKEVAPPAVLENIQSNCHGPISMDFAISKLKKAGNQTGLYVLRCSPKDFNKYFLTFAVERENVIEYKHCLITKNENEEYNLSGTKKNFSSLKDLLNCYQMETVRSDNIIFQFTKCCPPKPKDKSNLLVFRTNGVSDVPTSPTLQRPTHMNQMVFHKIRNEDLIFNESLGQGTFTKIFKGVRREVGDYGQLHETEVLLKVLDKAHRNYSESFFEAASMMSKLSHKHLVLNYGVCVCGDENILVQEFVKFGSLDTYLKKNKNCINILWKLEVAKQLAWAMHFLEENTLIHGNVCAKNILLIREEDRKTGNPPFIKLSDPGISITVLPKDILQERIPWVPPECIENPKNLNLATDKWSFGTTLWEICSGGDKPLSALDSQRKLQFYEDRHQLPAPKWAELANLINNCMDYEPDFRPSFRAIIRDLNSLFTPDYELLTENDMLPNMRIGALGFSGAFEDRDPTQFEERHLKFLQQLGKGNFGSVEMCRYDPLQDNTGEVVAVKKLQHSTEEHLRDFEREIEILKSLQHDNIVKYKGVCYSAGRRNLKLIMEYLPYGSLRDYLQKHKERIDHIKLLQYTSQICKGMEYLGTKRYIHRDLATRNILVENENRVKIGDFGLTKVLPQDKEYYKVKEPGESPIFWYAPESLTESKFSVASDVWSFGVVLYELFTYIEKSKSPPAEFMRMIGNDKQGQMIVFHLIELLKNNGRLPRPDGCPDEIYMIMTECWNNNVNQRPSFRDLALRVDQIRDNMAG
Experimental: (§1) NVS_ENZ_hJak2 is a biochemical, single-readout assay that uses extracted gene-proteins in a cell-free assay. Measurements were taken 1 hour after chemical dosing in a 384-well plate.NVS_ENZ_hJak2 is one of one assay component(s) measured or calculated from the NVS_ENZ_hJak2 assay. It is designed to make measurements of enzyme activity, a form of enzyme reporter, as detected with fluorescence intensity signals by Fluorescence and electrophoretic mobility shift technology.Data from the assay component NVS_ENZ_hJak2 was analyzed into 1 assay endpoint. This assay endpoint, NVS_ENZ_hJak2, was analyzed in the positive analysis fitting direction relative to DMSO as the negative control and baseline of activity. Using a type of enzyme reporter, loss-of-signal activity can be used to understand changes in the enzymatic activity as they relate to the gene JAK2. Furthermore, this assay endpoint can be referred to as a primary readout, because this assay has produced multiple assay endpoints where this one serves a enzymatic activity function. To generalize the intended target to other relatable targets, this assay endpoint is annotated to the kinase intended target family, where the subfamily is non-receptor tyrosine kinase.
(§2) Binding assays used specific radioligands (tritiated, iodinated) with non-radioactive competitive displacement ligands in agonist or antagonist protocols (as indicated) and various reference compounds and inhibitors to titrate specific binding to receptors and transporters. Most enzyme assays (CYPs, kinases, phosphatases, proteases, HDACs) used recombinant protein and specific substrates (fluorescence mostly, some colorimetric and radioactive) and inhibitors, followed by a biochemical separation of substrate and product. All assays for the biochemical HTS were initially run in duplicate at a single concentration (10 uM for CYP450 assays and 25 uM for all others). Assay-chemical combinations meeting a pre-defined threshold (e.g., 30% inhibition and other criteria defined below) were then run in singleton concentration-response format with maximum concentration of 20 uM for CYPs and 50 uM for all others. Each assay was run with positive and negative controls, and concurrent controls on every plate. The follow-up (secondary) screen tested active chemical-pairs in concentration series, as well as a few additional assays not tested in the primary screen, some selected negative inactives, and several cases re-run in the concentration series for confirmatory purposes.

| SMILES | outcome | AC50 |
| --- | --- | --- |
| CC1=C(/C=C/C(C)=C/C=C/C(C)=C/CO)C(C)(C)CCC1 | inactive | – |
| Nc1nc(N)c2nc(CNc3ccc(C(=O)N[C@@H](CCC(=O)O)C(=O)O)cc3)cnc2n1 | – | 21.9 µM (active) |
| FC(F)(F)C(F)(F)C(F)(F)C(F)(F)C(F)(F)C(F)(F)CCI | inactive | – |
| CCOC(=O)C(C)(C)Oc1ccc(Cl)cc1 | inactive | – |
| Cc1oc(-c2ccccc2)nc1CCOc1cccc2c1ccn2CCC(=O)O | inactive | – |
| Cc1nc(-c2ccc3c(c2)CCN(CCC2CCC(NC(=O)/C=C/c4ccc(F)cc4)CC2)CC3)no1 (stereo unspecified) | – | 17.1 µM (active) |
| CCCCCCCCCCCCCCCCCC(=O)O | inactive | – |
| CCCCCCCCCCCCCCCC | inactive | – |

target: human MAP Kinase-Activated Protein Kinase 2 (MAPKAPK2), MAPKAPK2 (gene 9261) (UniProt P49137); assay: NVS_ENZ_hMAPKAPK2: NovaScreen (NVS) Enzymatic Assay for human MAP Kinase-Activated Protein Kinase 2 (MAPKAPK2) (AID 2283178)
Sequence (P49137 whole entry, looked up): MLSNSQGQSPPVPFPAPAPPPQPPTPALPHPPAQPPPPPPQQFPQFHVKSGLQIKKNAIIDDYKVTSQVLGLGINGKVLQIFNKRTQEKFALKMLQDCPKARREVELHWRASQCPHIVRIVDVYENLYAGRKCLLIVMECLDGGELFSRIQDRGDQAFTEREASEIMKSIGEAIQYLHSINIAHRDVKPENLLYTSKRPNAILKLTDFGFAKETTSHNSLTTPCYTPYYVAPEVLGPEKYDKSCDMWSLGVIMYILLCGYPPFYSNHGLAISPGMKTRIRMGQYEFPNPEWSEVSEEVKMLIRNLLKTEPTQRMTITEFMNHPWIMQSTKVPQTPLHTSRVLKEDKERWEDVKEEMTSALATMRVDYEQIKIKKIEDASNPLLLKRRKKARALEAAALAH
Experimental: as §1, with “NVS_ENZ_hMAPKAPK2” for “NVS_ENZ_hJak2”, “plate.NVS_ENZ_hMAPKAPK2” for “plate.NVS_ENZ_hJak2”, “NVS_ENZ_hMAPKAPK2,” for “NVS_ENZ_hJak2,”, “MAPKAPK2.” for “JAK2.”, “serine/threonine” for “non-receptor tyrosine”
as §2

| SMILES | AC50 | outcome |
| --- | --- | --- |
| COc1cc(-c2nc(NC(=O)c3cc4cc(C)cc(C)c4n3CC(=O)O)sc2CCC2CCCCC2)c(OC)cc1Cl | 6.49 µM (active) | – |
| CCOC(=O)CCC(=O)OCC | – | inactive |
| Nc1ccc2c(c1)C(=O)c1ccccc1C2=O | 16.5 µM (active) | – |
| CC(C)c1ccc(C(=O)N=C(N)N)cc1S(C)(=O)=O | – | inactive |

target: Collagenase 3 (Homo sapiens) (UniProt P45452); assay: NVS_ENZ_hMMP13: NovaScreen (NVS) Enzymatic Assay for human Matrix Metalloproteinase-13 (MMP13) (AID 2283182)
Procedure, shortened: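 Recombinant MMP13 cleaving fluorescent substrate, cell-free, measured 1 h after dosing. Primary duplicate screen at 25 uM; actives tested in concentration-response up to 50 uM; loss of signal relative to DMSO.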

| SMILES | AC50 | outcome |
| --- | --- | --- |
| CC1=C(/C=C/C(C)=C/C=C/C(C)=C/CO)C(C)(C)CCC1 | 18.2 µM (active) | – |
| c1cc(-c2ccncc2)ccn1 | – | inactive |
| CN[C@H]1CC[C@@H](c2ccc(Cl)c(Cl)c2)c2ccc(S(N)(=O)=O)cc21 | 2.36 µM (active) | – |
| CN1CCN(Cc2cc(-c3ccc4[nH]c(=O)oc4c3)co2)[C@@H](c2ccc(F)cc2)C1 | 7.74 µM (active) | – |
| COCCOC[C@H](CC1(C(=O)NC2CCC(C(=O)O)CC2)CCCC1)C(=O)Oc1ccc2c(c1)CCC2 (stereo partly specified) | 17.3 µM (active) | – |
| Cc1cccc([N+](=O)[O-])c1C | 2.06 µM (active) | – |
| Cc1nc(-c2ccc3c(c2)CCN(CCC2CCC(NC(=O)/C=C/c4ccc(F)cc4)CC2)CC3)no1 (stereo unspecified) | 5.67 µM (active) | – |

target: human Matrix Metalloproteinase-7 (MMP7), MMP7 (gene 4316) (UniProt P09237); assay: NVS_ENZ_hMMP7: NovaScreen (NVS) Enzymatic Assay for human Matrix Metalloproteinase-7 (MMP7) (AID 2283183)
Sequence (P09237 whole entry, looked up): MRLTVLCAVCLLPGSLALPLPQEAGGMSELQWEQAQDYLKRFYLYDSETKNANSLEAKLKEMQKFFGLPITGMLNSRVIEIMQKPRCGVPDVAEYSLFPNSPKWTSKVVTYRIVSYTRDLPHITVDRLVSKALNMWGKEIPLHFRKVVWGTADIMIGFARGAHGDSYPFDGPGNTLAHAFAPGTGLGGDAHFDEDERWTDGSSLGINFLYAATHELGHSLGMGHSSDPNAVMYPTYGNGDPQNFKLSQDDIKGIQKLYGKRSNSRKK
Procedure, shortened: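 Cell-free fluorescence enzymatic assay read 1 h after compound addition, activity loss analyzed against DMSO. Primary duplicate testing at 25 uM; compounds meeting threshold rerun in singleton concentration-response up to 50 uM.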

| SMILES | outcome |
| --- | --- |
| CC=Cc1ccc(O)c(OC)c1 | inactive |
| C[Si]1(C)O[Si](C)(C)O[Si](C)(C)O[Si](C)(C)O1 | inactive |
| CC(C)(C)c1cc(O)c(C(C)(C)C)cc1O | inactive |
| CN[C@H]1CC[C@@H](c2ccc(Cl)c(Cl)c2)c2ccc(S(N)(=O)=O)cc21 | inactive |
| O=[N+]([O-])C(CO)(CO)CO | inactive |
| Cc1oc(-c2ccccc2)nc1CCOc1cccc2c1ccn2CCC(=O)O | inactive |
| CN1CCN(Cc2cc(-c3ccc4[nH]c(=O)oc4c3)co2)[C@@H](c2ccc(F)cc2)C1 | inactive |
| CCCCCCC(=O)OCC | inactive |
| CNC(=O)[C@H]1O[C@@H](n2cnc3c(NCc4cc(Cl)ccc4OCc4cc(C)no4)ncnc32)[C@H](O)[C@@H]1N | inactive |
| CCCCCCCCCCCC(=O)OC | inactive |
| Nc1ccc(S(=O)(=O)c2ccc(N)cc2)cc1 | inactive |
| OC[C@@H](O)[C@@H](O)[C@H](O)[C@H](O)CO | inactive |

target: human Matrix Metalloproteinase-2 (MMP2), MMP2 (gene 4313) (UniProt P08253); assay: NVS_ENZ_hMMP2: NovaScreen (NVS) Enzymatic Assay for human Matrix Metalloproteinase-2 (MMP2) (AID 2283184)
Sequence (P08253 whole entry, looked up): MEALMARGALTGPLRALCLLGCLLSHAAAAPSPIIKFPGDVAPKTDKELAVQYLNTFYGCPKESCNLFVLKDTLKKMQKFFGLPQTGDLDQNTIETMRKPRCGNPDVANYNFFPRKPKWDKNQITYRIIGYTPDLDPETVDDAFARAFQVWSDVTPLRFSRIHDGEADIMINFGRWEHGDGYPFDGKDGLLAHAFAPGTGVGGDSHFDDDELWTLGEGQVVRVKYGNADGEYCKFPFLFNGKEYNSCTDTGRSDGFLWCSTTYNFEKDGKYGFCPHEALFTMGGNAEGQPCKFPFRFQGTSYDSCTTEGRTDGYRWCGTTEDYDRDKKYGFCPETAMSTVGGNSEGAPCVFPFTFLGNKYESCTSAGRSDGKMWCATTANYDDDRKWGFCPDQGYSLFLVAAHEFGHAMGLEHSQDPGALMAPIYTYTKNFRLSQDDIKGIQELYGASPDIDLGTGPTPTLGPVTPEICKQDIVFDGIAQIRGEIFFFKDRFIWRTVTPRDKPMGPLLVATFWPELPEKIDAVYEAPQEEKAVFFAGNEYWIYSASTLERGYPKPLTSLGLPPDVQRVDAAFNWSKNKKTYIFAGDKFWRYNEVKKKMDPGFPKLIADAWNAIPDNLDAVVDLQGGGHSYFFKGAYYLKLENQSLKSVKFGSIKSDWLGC
Procedure, shortened: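 Cell-free recombinant MMP2 activity with a fluorescent substrate, read 1 h after dosing. Primary screen in duplicate at 25 uM; actives then run in concentration series; loss of signal fitted versus DMSO.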

| SMILES | outcome | AC50 |
| --- | --- | --- |
| CCCc1cc(=O)[nH]c(=S)[nH]1 | inactive | – |
| C[Si]1(C)O[Si](C)(C)O[Si](C)(C)O[Si](C)(C)O1 | inactive | – |
| Cc1ccc2ncccc2c1 | inactive | – |
| COCCOC[C@H](CC1(C(=O)NC2CCC(C(=O)O)CC2)CCCC1)C(=O)Oc1ccc2c(c1)CCC2 (stereo partly specified) | – | 19.8 µM (active) |
| Cc1nc(-c2ccc3c(c2)CCN(CCC2CCC(NC(=O)/C=C/c4ccc(F)cc4)CC2)CC3)no1 (stereo unspecified) | – | 13.7 µM (active) |
| Cc1nc(C)nc(N2C[C@@H](C)N(c3ccnc([C@@H](C)O)n3)[C@@H](C)C2)n1 | – | 7.26 µM (active) |

target: human Matrix Metalloproteinase-3 (MMP3), MMP3 (gene 4314) (UniProt P08254); assay: NVS_ENZ_hMMP3: NovaScreen (NVS) Enzymatic Assay for human Matrix Metalloproteinase-3 (MMP3) (AID 2283185)
Sequence (P08254 whole entry, looked up): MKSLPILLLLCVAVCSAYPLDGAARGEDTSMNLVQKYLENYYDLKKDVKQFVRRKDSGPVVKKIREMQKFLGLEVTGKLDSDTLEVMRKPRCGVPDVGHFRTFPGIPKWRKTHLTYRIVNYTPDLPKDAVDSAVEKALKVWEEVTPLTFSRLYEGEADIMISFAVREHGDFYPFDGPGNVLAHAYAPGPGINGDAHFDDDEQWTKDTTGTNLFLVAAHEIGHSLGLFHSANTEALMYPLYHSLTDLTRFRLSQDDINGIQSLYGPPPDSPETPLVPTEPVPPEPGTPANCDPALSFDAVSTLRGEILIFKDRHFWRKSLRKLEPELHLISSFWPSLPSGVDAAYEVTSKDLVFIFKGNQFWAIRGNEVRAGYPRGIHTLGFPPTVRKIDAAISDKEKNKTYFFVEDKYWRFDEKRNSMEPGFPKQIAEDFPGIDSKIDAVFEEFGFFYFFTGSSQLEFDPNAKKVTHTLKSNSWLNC
Procedure, shortened: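 Cell-free recombinant human MMP3 activity, fluorescence intensity read 1 h after dosing. Primary screen duplicate at 25 uM, actives retested in concentration series; loss of signal vs DMSO baseline.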

| SMILES | outcome | AC50 |
| --- | --- | --- |
| NCC1(Cc2noc(=O)[nH]2)CCCCC1 | inactive | – |
| C[Si]1(C)O[Si](C)(C)O[Si](C)(C)O[Si](C)(C)O1 | inactive | – |
| CN[C@H]1CC[C@@H](c2ccc(Cl)c(Cl)c2)c2ccc(S(N)(=O)=O)cc21 | inactive | – |
| Nc1ccc2c(c1)C(=O)c1ccccc1C2=O | – | 31.6 µM (active) |
| CN1CCN(Cc2cc(-c3ccc4[nH]c(=O)oc4c3)co2)[C@@H](c2ccc(F)cc2)C1 | inactive | – |
| COc1cc(C=O)ccc1O | – | 3.71 µM (active) |
| CCCCc1ccc2c(n1)[C@@H](c1ccc(OC)cc1C[C@H](C)C(=O)O)[C@H](C(=O)O)[C@H]2c1ccc2c(c1)OCO2 | – | 38.6 µM (active) |
| Cc1nc(-c2ccc3c(c2)CCN(CCC2CCC(NC(=O)/C=C/c4ccc(F)cc4)CC2)CC3)no1 (stereo unspecified) | – | 16.6 µM (active) |
| CNC(=O)[C@H]1O[C@@H](n2cnc3c(NCc4cc(Cl)ccc4OCc4cc(C)no4)ncnc32)[C@H](O)[C@@H]1N | inactive | – |
| COc1cc(S(=O)(=O)O)c(C)cc1N=Nc1c(O)ccc2cc(S(=O)(=O)O)ccc12 | – | 19.2 µM (active) |
